Screens from PubChem BioAssay.
This is a sample that favours compounds with a hit; in the whole collection about 9.2% have one here.
ELG1 repair inh – ELG1-dependent DNA repair inhibition; Potency, µM (series often up to 46.1 µM), for the others: at the top dose activity change, negative = inhibition, actives largely listed as inhibitors; HEK293T ELG1-luciferase reporter, luminescence, 16 h; DNA damage induced by 5-fluorouridine; 2.3% of 330,000 active; further: on the % scale 0 is the no-effect control and ±100 the full control effect; nearly all actives have a fitted effect of over 55% in size
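Cells (2,000 per well) received 5-fluorouridine plus test compound or DMSO and were incubated 16 hr at 37 °C, 5% CO2. Luciferase activity was read by luminescence 30 min after ONE-Glo addition; signal suppression marked inhibition of damage-induced ELG1 function.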
FLuc modulator – firefly luciferase modulation, counter-screen for miR-21 project. 6.9% of 360,000 active. purified FLuc, Km substrates, luminescence inhibition. Potency, µM (series often up to 57.5 µM), without a hit: top-dose activity change, negative = inhibition, hits mostly inhibitors. P08659;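 further: plate controls were vehicle for no effect and reference inhibitor for full effect; nearly all actives have a fitted effect of over 55% in size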
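Purified P. pyralis luciferase, 10 nM final, with Km-level 10 uM D-luciferin and 10 uM ATP in 50 mM Tris acetate pH 7.5, 10 mM Mg acetate, 0.01% Tween-20, 0.05% BSA; 6-point qHTS titration about 60 µM downward; luminescence read.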
Rab9 prom act – activates the Rab9 promoter; Huh7 Rab9 promoter-luciferase reporter, luminescence, 24 h; Potency, µM (doses to about 9.22 µM), for inactives: at the highest dose activation, negative = inhibition, usual class: activators; 2.8% of 320,000 active; AID 485297; further: % of control where 0% means no effect; nearly all actives have a fitted effect of over 60% in size
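Huh7 cells stably carrying Rab9 promoter–luciferase reporter, plated 1500 cells/well, compound added after 2 h and incubated 24 h at 37 °C; luciferase luminescence then read after 10 min with detection reagent.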
NPC1 prom act – NPC1 promoter activation. Huh7 NPC1 promoter luciferase reporter, 24 h. Potency, µM (titrated, usually from 9.22 µM), for inactives: at the highest dose activation, actives largely listed as activators. 2.4% of 320,000 active; further: % of control where 0% means no effect; nearly all actives have a fitted effect of over 60% in size
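Luminescence read-out of NPC1 promoter-driven luciferase in stably transfected Huh7 cells; compounds delivered in DMSO and left 24 h at 37C, 5% CO2, qHTS titration format.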
ELG1 genotoxic – genotoxicity induction in ELG1-luciferase HEK293T cells; HEK293T ELG1-luciferase reporter, luminescence, 16 h; Potency, µM (titrated, usually from 46 µM), for the others: top-dose activity change, positive = activation, usual class: activators; 1.3% of 330,000 active; further: % of control where 0% means no effect; nearly all actives have a fitted effect of over 60% in size
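HEK293T cells expressing luciferase-tagged ELG1 were exposed to compound or DMSO vehicle for 16 hr at 37 °C and 5% CO2. Luciferase activity was then measured with ONE-Glo after 30 min at room temperature.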
SMN2 splice up – enhancers of SMN2 splice variant expression. HEK293 SMN2-luciferase splicing reporter, luminescence, 30-36 h. Potency, µM (top dose mostly 46.1 µM), inactives show top-dose activity change, positive = activation, usual class: activators. 2.8% of 210,000 active. AID 1458; further: % of control where 0% means no effect; nearly all actives have a fitted effect of over 55% in size
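HEK293 cells carry an SMN2 minigene-luciferase reporter in which exon 7 inclusion puts luciferase in frame. Cells were seeded at 2000 cells/well, attached for 10-12 hours, then exposed to compounds for 30-36 hours at 37C before ONE-Glo luminescence.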
ELG1 FLuc counter – luciferase inhibition in cell-free luciferin readout for ELG1 hits | 3% of 350 active | shares compounds with ELG1 repair inh | AID 624247 | Potency, µM (top dose mostly 46.1 µM), inactives show at the top dose activity change, negative = inhibition, usual class: inhibitors | cell-free firefly luciferase luminescence counter-screen, ViewLux; further: on the % scale 0 is the no-effect control and ±100 the full control effect
ELG1 Luc conf – inhibits ELG1-dependent DNA repair in HEK293T cells, confirmed; HEK293T ELG1-luciferase levels, luminescence; cells co-treated with 5-fluorouridine; 68% of 670 active; Potency, µM (titrated, usually from 46.1 µM), for the others: at the highest dose activity change, negative = inhibition, most hits filed as inhibitors; shares compounds with ELG1 repair inh; further: on the % scale 0 is the no-effect control and ±100 the full control effect; nearly all actives have a fitted effect of over 55% in size
ELG1 MMS Luc – confirmation of human ELG1 repair inhibitors, MMS stimulated. Potency, µM (series often up to 46.1 µM), for inactives: top-dose activity change, negative = inhibition, most hits filed as inhibitors. HEK293T luciferase-tagged ELG1 level, MMS stimulated. shares compounds with ELG1 repair inh. 53% of 670 active; further: on the % scale 0 is the no-effect control and ±100 the full control effect; nearly all actives have a fitted effect of over 60% in size
ELG1 5FU viab – confirmation of ELG1 repair inhibitors: viability with 5FU | AID 624250 | 670 tested, under 10 active | Potency, µM (titrated, usually from 46.1 µM), for the others: at the top dose activity change, negative = viability loss, usual class: cytotoxic | shares compounds with ELG1 repair inh | cell viability with 5-FU, ELG1-dependent repair;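 further: ELG1-luc HEK293T cells cotreated with 5-fluorouridine at 10 µM final; viability measured 16 h after compound addition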
ELG1 MMS viab – confirmation of ELG1 repair inhibitors: viability with MMS; shares compounds with ELG1 repair inh; Cell viability with MMS, ELG1-dependent DNA repair; Potency, µM (top dose mostly 46.1 µM), for inactives: at the top dose activity change, negative = viability loss, hits mostly cytotoxic; 33% of 670 active; AID 624251;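 further: ELG1-luc HEK293T cells co-treated with 10 µM MMS; viability read 16 h after compound addition; on the % scale 0 is the no-effect control and ±100 the full control effect; nearly all actives have a fitted effect of over 60% in size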
ELG1 unstim viab – counter-screen for ELG1 repair inhibitors: unstimulated cell viability. cell viability counter-screen, unstimulated, luminescence. 8% of 900 active. shares compounds with ELG1 repair inh. Potency, µM (doses to about 45.9 µM), without a hit: at the top dose activity change, negative = loss of viability, most hits filed as cytotoxic;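 further: compound exposure lasted 16 hours before reading; on the % scale 0 is the no-effect control and ±100 the full control effect; nearly all actives have a fitted effect of over 55% in size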
FLuc biochem – firefly luciferase inhibition counter-screen; shares compounds with ELG1 repair inh; purified firefly luciferase, luminescence counter-screen; Potency, µM (doses to about 57.5 µM), for inactives: at the highest dose activity, negative = inhibition, hits mostly inhibitors; 10% of 350 active; further: on the % scale 0 is the no-effect control and ±100 the full control effect
Active calls of the source: *. The call rests on the fitted dose curve; in most records, active means well fitted curve in the direction sought with a large enough effect; inconclusive means small, poorly fitted or top-dose-only effect, or another doubt; inactive means no such curve, though single readings can be large; an effect the other way counts as inactive or inconclusive. Potency means the concentration at half of the fitted maximal effect.

What do the screens show for `CC(C)c1cc(C(=O)Nc2cccc(C(F)(F)F)c2)no1`?
ELG1 repair inh: inconclusive; FLuc modulator: 15µM*; Rab9 prom act: -5%; NPC1 prom act: -2%; ELG1 genotoxic: inconclusive; SMN2 splice up: -14%

Results for COc1cc(/C=C(\C#N)C(=O)Nc2cccc(C(=O)O)c2)ccc1OCc1ccc(F)cc1 ?
ELG1 repair inh: inconclusive; FLuc modulator: -14%; Rab9 prom act: -1%; NPC1 prom act: -1%; ELG1 genotoxic: 21µM*; ELG1 unstim viab: 5%

What do the screens show for `COc1ccc(CNC(=O)c2cc3cccc4c3n2CC(C)S4)c(OC)c1` (configuration not stated)?
FLuc modulator: -7%

How did O=S(=O)(Nc1ccc(-c2ccc(N3CCCC3)nn2)cc1)c1ccc(Cl)cc1 do in these assays?
FLuc modulator: -6%

Results for O=C(NNc1c2ccccc2nc2ccccc12)c1ccccc1Cl ?
ELG1 repair inh: -8%; FLuc modulator: 2%; Rab9 prom act: -5%; NPC1 prom act: -1%; ELG1 genotoxic: 4%

How did CCn1cc(C(=O)O)c(=O)c2cnc(N3CCN(C(=S)Nc4ccccc4Cl)CC3)nc21 do in these assays?
ELG1 repair inh: 12µM*; FLuc modulator: 3%; Rab9 prom act: -25%; NPC1 prom act: -28%; ELG1 genotoxic: -9%

How did COc1cc(OC)cc(-c2cc3cc4c(cc3cn2)OCO4)c1 do in these assays?
ELG1 repair inh: inconclusive; ELG1 genotoxic: 4.1µM*; ELG1 unstim viab: inconclusive

What do the screens show for `CCOc1cccc(C(=O)Nc2ccccc2C(=O)N2CCN(C)CC2)c1`?
ELG1 repair inh: 8%; FLuc modulator: 0%; Rab9 prom act: 0%; NPC1 prom act: -1%; ELG1 genotoxic: 3%

How did Cc1ccc(CS(=O)(=O)Cc2ccc(C(=O)NC3CCCC3)o2)cc1 do in these assays?
ELG1 repair inh: -11%; FLuc modulator: 3%; Rab9 prom act: -3%; NPC1 prom act: -4%; ELG1 genotoxic: 2%

What do the screens show for `COc1cc(-c2cc(C(=O)Nc3cc(S(=O)(=O)N4CCOCC4)ccc3C)c3ccccc3n2)cc(OC)c1OC`?
ELG1 repair inh: 3.7µM*; FLuc modulator: 1%; Rab9 prom act: -3%; NPC1 prom act: -3%; ELG1 genotoxic: -9%; ELG1 Luc conf: 5µM*; ELG1 MMS Luc: inconclusive; ELG1 5FU viab: inconclusive; ELG1 MMS viab: -4%; ELG1 unstim viab: inconclusive

What do the screens show for `CCOC(=O)Nc1nnc(-c2cccc(OC)c2)s1`?
ELG1 repair inh: 1%; FLuc modulator: inconclusive; Rab9 prom act: 3%; NPC1 prom act: 10%; ELG1 genotoxic: inconclusive; SMN2 splice up: inconclusive

What do the screens show for `Cc1ccc(NC(=O)c2ccc(OC(=O)c3ccco3)cc2)cc1`?
ELG1 repair inh: inconclusive; FLuc modulator: -11%; Rab9 prom act: 2.8µM*; NPC1 prom act: 2µM*; ELG1 genotoxic: 8.2µM*; SMN2 splice up: 13µM*; ELG1 FLuc counter: 76%; ELG1 unstim viab: -1%; FLuc biochem: -11%
